Among the data in PubChem BioAssay AID1347426 (Functional Genomics Laboratory (NCATS/FGL), 2020) are median seed-adjusted z-score values, retold here.

Screen size: about 31,000 sequences; about 1,400 (4.5%) were called active. This is one part of a sample in which actives are shown more often than they occur. Values without a mark were called inactive.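 How the source made its calls: active means median seed-adjusted z-score above 1 or below -1; inactive means the rest.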

This assay in a line: Novel Modifiers of Survival Motor Neuron (SMN) Protein: Gene Identification via Genome-wide siRNA Screen.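 Further: luminescence tracks full-length SMN protein made from the SMN2 reporter.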 Particulars: HEK293T SMN2-luciferase reporter, siRNA knockdown, 72 h; actives lie on both sides. In outline: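 Luciferase signal, proportional to full-length SMN made from an SMN2 cDNA reporter in stable HEK293T cells, was read 72 h after siRNA reverse transfection. Values were expressed as MAD scores after non-targeting-control normalization and log10 conversion; seed analysis flagged off-targets.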
With CGGGCAUUGCCACCAAAGATT against DUX5, the median seed-adjusted z-score was -0.295. Consider ACGGCAAGGUGUUCGAUGUTT against PGRMC1, for which the median seed-adjusted z-score was 0.124.

In the case of GGAACUUCCUGAGAACAUUTT against MAP3K8, the median seed-adjusted z-score was -0.533. On to GCAACGAGUUCAACCUGGATT against RAB11B, for which the median seed-adjusted z-score was -0.857.

Turning to AGAUGUGAAGCUCAAAUUATT against ETV7, the median seed-adjusted z-score is -0.00772. On to UGACCACACUUCUCAGCUATT against IL9R, for which the median seed-adjusted z-score is -1.33 (active).

On to CAUUCUGACCGUGAACAAUTT against CTRB1, for which the median seed-adjusted z-score is -0.214.

In the case of CGAUGGACUAAGUAAUAUATT against KPNA4, the median seed-adjusted z-score was 0.457. Take CAAUCACUGUGGAAUAUCATT against INPPL1: the median seed-adjusted z-score is 0.199. As for GAAGAAACUUGUGAACGAATT against MX1, the figure is -1.49 (active); as for GCAGAAGACUAGAGAGACUTT against ABCC5, 0.00533; as for GGAGUUACAUCAGACCUAUTT against MOGAT1, 0.293.

Consider CAUUGUCUAUCAUCGCAAATT against NEB, for which the median seed-adjusted z-score was 0.0485. With AGAUGAGAACUCUAAGCAATT against CHRM2, the median seed-adjusted z-score was 0.053.

On to AGCUCUUUGCUACAGAUGATT against ACAD8, for which the median seed-adjusted z-score is 1.06 (active). In the case of GCCUAUGAUUUAGGACUAATT against MNDA, the median seed-adjusted z-score was 0.232. In the case of CAGUAUACGUGGUGCACGATT against PFKL, the median seed-adjusted z-score was 0. As for GAGCAGAAAUUAUUCGUUATT against PGDS, the figure is 0.02; as for CAGUGUUAGUACUCGAUAATT against EXT2, -0.127. With CGACAACAUAUGUUCCGGATT against TNFRSF11B the figure was 0.582. As for GGAGAAAGGAUCACGCUAATT against KCTD1, the figure is 0; as for CAGUGUCCCUAUGAAGGGATT against SRMS, -1.58 (active). With CGCCCGCGAUUACUACCAUTT against HSPA12B, the median seed-adjusted z-score is -0.141. Regarding CCAGCCCACUCAUCUCAUUTT against SNX30, the median seed-adjusted z-score is -0.157.

Regarding GAACUAUAUUCUUCUGUGATT against CDH1, the median seed-adjusted z-score was -0.24. Consider CCAGCAUCCCUAGCUCAGATT against SYVN1, for which the median seed-adjusted z-score is -1.41 (active).

As to CAGUGACUAUGAGAGUGUATT against SCARB2, the median seed-adjusted z-score is -0.244.

Take GGAGAUAAGAGAUCAUAUUTT against OXNAD1: the median seed-adjusted z-score was 0.36. Take GCCUGUCCCAGACCAUUGATT against KLC4: the median seed-adjusted z-score is 0. Consider GCAGAUAAGAUCAAGAUCATT against SRPK3, for which the median seed-adjusted z-score is -0.643.

GAUGGAUUCUUGUUCCGUUTT against KCTD16: the median seed-adjusted z-score was 0.00219.

Turning to CACCAGGUCUGGAUAUUGATT against SF3A1, the median seed-adjusted z-score is -1.09 (active). Take GCCUUCGAGUUCCUUGUUUTT against COX6B2: the median seed-adjusted z-score was -0.544. As for GGAAUAUAAUAAGCGAAGATT against TAOK1, the median seed-adjusted z-score was -0.0533.

Turning to CCUCAACAGUGUCUACAUUTT against LYL1, the median seed-adjusted z-score is -0.118. Turning to GCUUUAUGUGGGCUCAUUATT against RBM39, the median seed-adjusted z-score was -1.82 (active). With AGCUCUUAUUAGCUGCAUATT against MS4A7 the figure was 0.0794; with “CUAUGGACCAGUCAAAUAATT against NDUFB7”, -0.379. Take GUGACGGCUUUAGACCUGATT against PRTFDC1: the median seed-adjusted z-score was 0.493. Turning to GUCUUUCAGGUGUACCCAUTT against GATA1, the median seed-adjusted z-score is 0.371.

Take CAAUAGGAUUAUCAUGAGATT against MRS2: the median seed-adjusted z-score is 1.38 (active). In the case of CAAGAGAUAUCAUCGAUUATT against ZRANB3, the median seed-adjusted z-score was 0.0516. With GACCCGCUUUCUACCGUUATT against ENTPD4, the median seed-adjusted z-score was 0.324. On to AGAUGUCCAGACCAAGAUATT against CREBL1, for which the median seed-adjusted z-score is -0.348. With CCAAUCUGGUGACGAUUUATT against SP110 the figure was -0.788; with AAACUUGCCUGAGUACAAATT against KCNH3, -0.509. Turning to GCGCAUUACUUUCUAGAAATT against PEX5L, the median seed-adjusted z-score is 0.0982. As for CCAAGACGAUGAGAGUAUATT against UGCGL2, the median seed-adjusted z-score was -0.456. As to GGCUGAUAAAAAUCCACGATT against RICS, the median seed-adjusted z-score is 0.665. Consider CAACCUGCUCUACAGCAAATT against PRSS27, for which the median seed-adjusted z-score was 1.03 (active). For the sequence UGAUAUUGCUUAGUCCAUUTT against PRLHR, the median seed-adjusted z-score is 0. GUCAAAGAGUGACAACUUUTT against CALB2: the median seed-adjusted z-score was 0. Take CAACUCCGUGGUUACCAAATT against PQBP1: the median seed-adjusted z-score is -1.12 (active). Take CCUUAUCCGCUACCUCCAATT against TAF5L: the median seed-adjusted z-score is 0.409. As to CAAGUGCGAUAUCACCUUATT against IL4, the median seed-adjusted z-score is -0.192. For the sequence GGUCCAUGGUGGAAGACGATT against MAL, the median seed-adjusted z-score was 0.0733. As for GACCCACUCUUGAAAGACATT against ZNF304, the figure is -0.44; as for CAUCAACGAAGGAAAUAUATT against CD27, 0.5; as for GCAUGAUGGUAUUGAGCUUTT against MS4A6A, 0.174. GUAUCGCAUUUCUACAGCATT against SAMHD1: the median seed-adjusted z-score is -1.33 (active). For CAUUCGCUCUCAUACUGGATT against CTCF, the median seed-adjusted z-score is -0.0821.

As for GGAGAGGGUUGACAAAGUATT against PCYT1A, the median seed-adjusted z-score is 0.0429. For GGGUGAUCUUGAUACUGCATT against TOP2B, the median seed-adjusted z-score is 0.225.

On to CGGUUACGAUAAUGCGUUATT against ENPP5, for which the median seed-adjusted z-score is -0.0499. With GGGAAUUACCAGUUACGGATT against TMPRSS12, the median seed-adjusted z-score was 0.0961. With GAUAUUGAGCGGUUACAAATT against ATP7B the figure was 0.0947. For the sequence GGCUAUUGAUUGUCCACAUTT against L2HGDH, the median seed-adjusted z-score is -0.346. In the case of CAUACGGACUGUACCUUUATT against PSMC5, the median seed-adjusted z-score is -1.06 (active). As for CACCUGCUAUGUUACGGGATT against BAT2, the figure is 0.0889.
